# FLuc modulator = firefly luciferase modulation, counter-screen for miR-21 project. P08659. actives 6.9% (n = 360,000). Potency, µM (doses to about 57.5 µM), for inactives: top-dose activity change, negative = inhibition, most hits filed as inhibitors. purified FLuc, Km substrates, luminescence inhibition. AID 588342;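 note: plate controls were vehicle for no effect and reference inhibitor for full effect; nearly all actives have a fitted effect of over 55% in size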
# Target sequence (P08659 whole entry, looked up): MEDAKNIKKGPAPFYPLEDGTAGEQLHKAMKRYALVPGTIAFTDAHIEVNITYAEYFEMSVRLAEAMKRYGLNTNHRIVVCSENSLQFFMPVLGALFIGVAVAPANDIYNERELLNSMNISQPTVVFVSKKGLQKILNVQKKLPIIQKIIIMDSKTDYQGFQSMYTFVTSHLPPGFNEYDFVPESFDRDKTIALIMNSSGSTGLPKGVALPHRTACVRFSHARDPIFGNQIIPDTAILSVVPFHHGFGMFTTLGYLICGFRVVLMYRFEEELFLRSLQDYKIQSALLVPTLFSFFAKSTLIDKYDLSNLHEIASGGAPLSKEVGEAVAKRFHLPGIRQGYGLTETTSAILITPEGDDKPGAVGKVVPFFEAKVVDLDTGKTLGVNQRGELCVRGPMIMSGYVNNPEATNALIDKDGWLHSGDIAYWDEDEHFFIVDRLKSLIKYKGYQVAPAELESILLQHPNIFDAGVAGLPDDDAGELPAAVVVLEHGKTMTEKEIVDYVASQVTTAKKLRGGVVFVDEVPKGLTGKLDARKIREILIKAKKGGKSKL
#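 Purified P. pyralis luciferase (10nM final) with 10uM D-luciferin and 10uM ATP (Km levels) in 50mM Tris acetate pH 7.5, 10mM Mg acetate, 0.01% Tween-20, 0.05% BSA; qHTS 6-point titration, ~60 µM downward; luminescence read.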
# Rab9 promoter act = activators of Rab9 promoter. AID 485297. Huh7 Rab9 promoter-luciferase reporter, luminescence, 24 h. actives 2.8% (n = 320,000). Potency, µM (doses to about 9.22 µM), for the others: top-dose activation, negative = inhibition, hits mostly activators; note: % of control where 0% means no effect; nearly all actives have a fitted effect of over 60% in size
#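 Luminescence read-out: Huh7 cells stably expressing Rab9-luciferase, treated 24 h with compound at 37 °C, then lysed with luciferase reagent for 10 min at ambient before reading.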
# SMN2 splice enh = increases expression of the SMN2 splice variant; HEK293 SMN2-luciferase splicing reporter, luminescence, 30-36 h; Potency, µM (series often up to 46.1 µM), without a hit: top-dose activity change, positive = activation, most hits filed as activators; actives 2.8% (n = 210,000); note: % of control where 0% means no effect; nearly all actives have a fitted effect of over 55% in size
#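 qHTS luciferase splicing reporter: luminescence rises when SMN2 exon 7 is included in transfected HEK293 cells. Compound exposure lasted 30-36 h at 37C, with 4.5 mM final sodium butyrate as control, followed by a ONE-Glo read.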
# NPC1 promoter act = NPC1 promoter activation; Huh7 NPC1 promoter luciferase reporter, 24 h; Potency, µM (highest dose often 9.22 µM), without a hit: at the top dose activation, actives largely listed as activators; actives 2.4% (n = 320,000); AID 485313; note: % of control where 0% means no effect; nearly all actives have a fitted effect of over 60% in size
#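 Luminescence read-out of NPC1 promoter-driven luciferase in stably transfected Huh7 cells; compounds delivered in DMSO and left 24 h at 37C, 5% CO2, qHTS titration format.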
# ELG1 genotox = genotoxicity induction in ELG1-luciferase HEK293T cells | actives 1.3% (n = 330,000) | Potency, µM (top dose mostly 46 µM), without a hit: at the top dose activity change, positive = activation, hits mostly activators | HEK293T ELG1-luciferase reporter, luminescence, 16 h; note: % of control where 0% means no effect; nearly all actives have a fitted effect of over 60% in size
#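 HEK293T cells expressing luciferase-tagged ELG1 were treated with compound or DMSO for 16 hr at 37°C. Luciferase activity was then read after 30 min with ONE-Glo at room temperature; rising signal flags genetic stress.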
# Starred values were filed as active, the others as inactive; ? = inconclusive; · = not tested or not shown; [ ] = another dose, or the depositor's remark. In the library only some 7.5% were active in any assay of this set; here they are far more common. Calls come from the whole dose curve; as a rule, active = well fitted curve in the direction sought with a large enough effect; inconclusive = small, poorly fitted or top-dose-only effect, or another doubt; inactive = no such curve, though single readings can be large; an effect the other way counts as inactive or inconclusive. Potency is the fitted concentration of half-maximal effect.
SMILES,FLuc modulator,Rab9 promoter act,SMN2 splice enh,NPC1 promoter act,ELG1 genotox
O=C(Nc1nnc(-c2ccccc2Cl)s1)c1ccccc1F,-13%,4µM*,·,3.2µM*,?
COc1ccc2oc(=Nc3ccccc3)c(-c3nc4ccccc4[nH]3)cc2c1,6µM*,?,13µM*,?,7.3µM*
O=C(c1ccoc1)N1CCC2(CC1)Oc1ccc(Cl)cc1C(=O)C21CC(c2ccccc2)=NO1 (stereo not given),0%,-9%,·,-7%,-6%
CCN(CC)S(=O)(=O)c1cccc(NN=c2c(=O)c3ccccc3c2=O)c1,-19%,1%,·,6%,7%
CC(=O)c1ccc(NC(=O)c2noc3c2CCc2ccccc2-3)cc1,-9%,·,5%,·,·
Cc1cccc(NS(=O)(=O)c2cccc(C(=O)NCCCN3CCCC3=O)c2)c1,2%,-2%,·,-3%,-2%
Cc1cccc(NC(=S)NC(=O)/C=C/c2ccco2)n1,?,3.5µM*,-5%,?,?
CC1CCN(S(=O)(=O)c2ccc(C(=O)Nc3ccccn3)cc2)CC1,?,22%,·,?,21µM*
CCOc1ccc(C(=O)/C=C/c2ccc(OC)c(OC)c2)cc1,17µM*,2%,-21%,-2%,1%
Cc1c(C(=O)NCC(C)C)sc2nc(-c3ccc(F)cc3)cn12,-12%,2µM*,18%,?,?
COc1cc(/C=C/[N+](=O)[O-])ccc1OC(=O)c1cc2ccccc2oc1=O,6µM*,10%,·,-18%,?
Brc1ccc(-c2csc(N/N=C/c3ccco3)n2)cc1,?,?,?,?,4%
COc1ccc(C)cc1S(=O)(=O)N(C)CC(=O)N1CCC(C)CC1,3%,-9%,-5%,2%,1%
C(=C\c1ccco1)/C=N/n1cnnc1,2%,10%,-5%,3%,5%
CCN(CC(=O)Nc1ccc(NC(C)=O)cc1)C(=O)c1cc(-c2ccccc2)nn1-c1ccccc1,4%,14%,·,0%,-5%
O=C(O)CCC(=O)c1ccc2ccc3cccc4ccc1c2c34,21µM*,-4%,-13%[9.22 µM],-1%,4%
CCS(=O)(=O)N1CC(=O)N(c2ccc(Cl)cc2)C(C)(C(=O)NC2CCCCCC2)C1 (stereo not given),-5%,·,·,·,·
COc1ccc(C(=O)Nc2cccc(OC(=O)c3ccco3)c2)cc1,13µM*,?,·,?,4.6µM*
CC(=C/c1ccccc1)/C=N/NC(=O)c1cnccn1,4.8µM*,?,?,4µM*,8.9µM*
CSc1ccc(/C=N/Nc2ccc(Cl)c(C(=O)O)c2)cc1,0.54µM*,?,1.8µM*,0.1µM*,?
Cc1cc(NC2C3CC4CC(C3)CC2C4)n2nnnc2n1 (stereo not given),5%,-12%,8%,-2%,-2%
O=C(Nc1ccc(NC(=S)NC(=O)c2cccs2)cc1)c1ccccc1,2%,2%,2%,-3%,8%
COc1cc(NC(=O)c2ccc3c(SCC(=O)O)c4c(nc3c2)CCC4)cc(OC)c1OC,-16%,0%,·,-3%,4%
O=C(Nc1ccc(F)cc1F)c1ccc2ncsc2c1,27µM*,4µM*,·,2.5µM*,13%[9.26 µM]
Cc1ccc2nc(NC(=O)c3cc(=O)c4cc(C)c(C)cc4o3)sc2c1,-8%,·,-5%,·,·
SMILES,FLuc modulator,Rab9 promoter act,SMN2 splice enh,NPC1 promoter act,ELG1 genotox
Fc1ccccc1CSc1nnc(-c2cccs2)o1,5.4µM*,1.8µM*,13µM*,1.8µM*,8.2µM*
Cc1c(C(=O)NCc2ccccc2Cl)cccc1-n1cnc2cccnc21,6%,·,·,·,·
CN(C)S(=O)(=O)c1cccc(NC(=S)NC(=O)c2ccco2)c1,?,3.5µM*,·,?,11%
CN1CCc2c(sc(/N=C/c3c[nH]c4ccccc34)c2C(N)=O)C1,?,-1%,·,13%,-12%
CN(C)c1ccc(/C=C/c2nc3ccccc3c(=O)[nH]2)cc1,0.21µM*,0.089µM*,·,0.11µM*,0.58µM*
Cc1ccccc1NC(=O)Cn1nc(-c2ccc(F)cc2)c2cnc3ccccc3c21,-1%,·,·,·,·
Cc1cc(C)n(-c2ccc(C(=O)Nc3ccc(C)c(S(=O)(=O)N(C)C)c3)cc2)n1,17µM*,-20%,-15%[1.84 µM],-4%,-10%
Cc1ccc(Cn2cc(SCC(=O)Nc3nccs3)c3ccccc32)cc1,?,?,2%,?,?
COC(=O)Cc1ccc(NC(=S)NC(C)(C)C)cc1,13µM*,13%,8%,5%,3%
O=C(c1ccccc1)c1nnc(-c2ccccc2F)o1,0.54µM*,24%,26%,16%,16µM*
CCN1CCN(C2=CC3=CC(=C(C#N)C#N)CCC3CC2)CC1 (stereo not given),-2%,4%,-30%,-4%,-3%
CCCOC(=O)c1ccc(NC(=O)c2ccoc2C)cc1,9.5µM*,1.6µM*,?,3.2µM*,15%
COc1ccc(-c2[nH]c(-c3ccc4c(c3)OCO4)nc2-c2ccccc2)cc1,?,-4%,-4%,1%,-10%
Cc1cccc(N=CC=C2OC(C)(C)C(C)(C)O2)c1,?,-3%,-11%,-4%,11%
Cc1ccc2nc3c(c(N)c2c1)CCN3c1ccccc1,19µM*,2%,-48%,17%,0%
Cc1[nH]c2ccccc2c1SCC(=O)N1CCCCC1,-17%,0%,0%,-1%,-3%
O=C(Nc1ccc(F)cc1)Nc1ccccc1C(=O)NCCN1CCNC1=O,17µM*,1%,·,-6%,0%
CCOC(=O)c1c(NC(=O)c2ccccc2C(=O)O)sc2c1CCCC2,0%,6%,·,-7%,0%
O=C1c2cccnc2C(Nc2ccc(S(=O)(=O)N3CCCCC3)cc2)N1Cc1ccccc1 (stereo not given),0%,1%,-14%,-2%,0%
CC(C)Sc1nc2ccsc2c(=O)[nH]1,-17%,-4%,12%,1%,3%
CSc1ccc(/C=C/C(=O)c2ccc(NC(=O)C(C)C)cc2)cc1,9.5µM*,-10%,-14%,-2%,-2%
O=C(NC1CC1)c1ccc(Cn2c(SCc3ccccc3F)nc3cccnc32)cc1,4.8µM*,·,·,·,·
C=CCc1cccc2cc(C(=O)Nc3ccc(CC(=O)O)cc3)c(=O)oc12,8.5µM*,-2%,9%,12%,6%
COc1cc(/C=N/Nc2nc3ccccc3[nH]2)ccc1O,4.8µM*,3%,63%,4%,?
CCOC(=O)C1(CC2CC2)CCN(Cc2cc(Cl)c(O)c(OC)c2)CC1,-1%,-8%,·,1%,-3%
O=C(COc1ccccc1Cl)Nc1ccc(NC(=O)c2ccco2)cc1,-2%,19%,·,2%,5%
CN(C)c1cccc(C(=O)NC2CCCCCC2)c1,13µM*,3.2µM*,13µM*,?,18µM*

# Source: PubChem (National Center for Advancing Translational Sciences (NCATS))
